Laboratory results reported in PubChem BioAssay (EPA / NIEHS).
More than one record can exist for a structure, and the calls need not agree. Active and inactive are the calls of the source. How the source made its calls: active means hit-call score of the fitted dose curve at least 0.9, where 1 is the maximum; inactive means score below 0.9.

Assays:
[1] = BSK_3C_TissueFactor: BioMAP Diversity Plus: 3C Assay for Tissue Factor Biomarker Activity (AID 2282997); conditions: BioMAP 3C HUVEC, tissue factor biomarker readout; actives raise or lower the signal
Procedure, shortened: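 HUVEC were treated 24 h, then surface tissue factor measured by ELISA and fitted bidirectionally against DMSO. Parallel SRB total-protein staining assessed overt cytotoxicity at the same time point.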

[2] = BSK_3C_uPAR: BioMAP Diversity Plus: 3C Assay for Urokinase-type plasminogen activator receptor (uPAR) Biomarker Activity (AID 2282998); conditions: BioMAP 3C HUVEC, uPAR biomarker ELISA; actives raise or lower the signal
Procedure, shortened: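 Primary human umbilical vein endothelial cells, 3C system; surface uPAR measured by ELISA 24 h after dosing. Cytotoxicity via SRB total protein in parallel cultures; bidirectional fit against DMSO.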

[3] = BSK_3C_VCAM1: BioMAP Diversity Plus: 3C Assay for Vascular cell adhesion molecule 1 (VCAM1) Biomarker Activity (AID 2282999); conditions: BioMAP 3C HUVEC, VCAM1 ELISA, cytokine-stimulated; actives raise or lower the signal
Procedure, shortened: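 Human umbilical vein endothelial cells (3C system), biomarker read by ELISA 24 h after dosing; bidirectional fit against DMSO baseline. Cytotoxicity tracked by SRB total-protein staining in parallel cultures at biomarker time.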

[4] = BSK_4H_Eotaxin3: BioMAP Diversity Plus: 4H Assay for Eotaxin 3 Biomarker Activity (AID 2283000); conditions: primary human endothelial cells (HUVEC); actives raise or lower the signal;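 further: CCL26 protein level quantified by ELISA in parallel with SRB cytotoxicity check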
Procedure, shortened: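 Eotaxin-3 (CCL26) levels were measured by ELISA in HUVEC primary cultures 24 h post-dosing. Gain or loss of signal was fitted in both directions, with DMSO serving as baseline and negative control.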

[5] = read-out: Intercellular Adhesion Molecule 1 (ICAM1), ICAM1 (gene 3383); assay: BSK_3C_ICAM1: BioMAP Diversity Plus: 3C Assay for Intercellular Adhesion Molecule 1 (ICAM1) Biomarker Activity (AID 2283003); conditions: primary human endothelial cells (HUVEC); actives raise or lower the signal
Procedure, shortened: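 Human vascular endothelial primary cells, 3C conditions, 24 h treatment. ICAM-1 by ELISA.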

[6] = BSK_3C_Proliferation: Cell Proliferation Assessment in the BioMAP Diversity Plus: 3C Assay (AID 2283006); conditions: primary human endothelial cells (HUVEC)
Procedure, shortened: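 Proliferation of human vascular endothelial primary cells after 48 h dosing, quantified as SRB-stained protein at 560 nm relative to DMSO.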

[7] = read-out: E-selectin (Homo sapiens) (UniProt P16581); assay: BSK_3C_Eselectin: BioMAP Diversity Plus: 3C Assay for Eselectin Biomarker Activity (AID 2283015); conditions: primary human endothelial cells (HUVEC); actives raise or lower the signal;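 further: cell surface E-selectin protein quantified by ELISA 24 h after dosing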
Procedure, shortened: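 Primary human umbilical vein endothelial cells (3C system), read 24 h after compound addition; E-selectin measured by ELISA. Bidirectional curve fitting against DMSO baseline; cytotoxicity by parallel SRB total-protein staining.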

[8] = read-out: Interleukin-1 alpha (IL1a), IL1A (gene 3552); assay: BSK_BE3C_IL1a: BioMAP Diversity Plus: BE3C Assay for Interleukin-1 alpha (IL1a) Biomarker Activity (AID 2283016); conditions: primary human bronchial epithelial cells; actives raise or lower the signal
Procedure, shortened: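 Cultures of primary human bronchial epithelial cells receive test chemical. After 24 h, IL-1a is quantified by ELISA, while parallel wells are fixed in TCA and SRB-stained for total protein. Changes in either direction are fitted relative to DMSO.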

[9] = read-out: Monocyte Chemoattractant Protein-1 (MCP1), CCL2 (gene 6347); assay: BSK_3C_MCP1: BioMAP Diversity Plus: 3C Assay for Monocyte Chemoattractant Protein-1 (MCP1) Biomarker Activity (AID 2283017); conditions: primary human endothelial cells (HUVEC); actives raise or lower the signal
Procedure, shortened: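 Human umbilical vein endothelial cells (3C system) exposed to chemicals for 24 h; MCP-1 quantified by ELISA against the DMSO baseline with bidirectional fitting, and parallel SRB staining used to assess cytotoxicity.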

[10] = read-out: Monocyte Chemoattractant Protein-1 (MCP1), CCL2 (gene 6347); assay: BSK_4H_MCP1: BioMAP Diversity Plus: 4H Assay for Monocyte Chemoattractant Protein-1 (MCP1) Biomarker Activity (AID 2283018); conditions: primary human endothelial cells (HUVEC); actives raise or lower the signal
Procedure, shortened: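 Readout: MCP-1 ELISA on compound-treated HUVEC, sampled 24 h post-dosing. Baseline and negative control DMSO; bidirectional fit. Overt toxicity checked alongside by sulforhodamine B protein staining at time of biomarker measurement.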

[11] = read-out: Human Leukocyte Antigen - DR isotype (HLADR), HLA-DRA (gene 3122); assay: BSK_3C_HLADR: BioMAP Diversity Plus: 3C Assay for Human Leukocyte Antigen - DR isotype (HLADR) Biomarker Activity (AID 2283019); conditions: primary human endothelial cells (HUVEC); actives raise or lower the signal;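 further: ELISA of cell-surface HLA-DR on HUVEC 24 h after dosing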
Procedure, shortened: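 HUVEC monoculture, HLA-DR measured by ELISA 24 h after chemical dosing. Fitted bidirectionally against DMSO baseline; parallel SRB staining assessed cytotoxicity, with 3C proliferation read by SRB at 48 h.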

[12] = read-out: Interleukin-8 (IL8), CXCL8 (gene 3576); assay: BSK_3C_IL8: BioMAP Diversity Plus: 3C Assay for Interleukin-8 (IL8) Biomarker Activity (AID 2283020); conditions: primary human endothelial cells (HUVEC); actives raise or lower the signal
Procedure, shortened: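 Human vascular endothelial cells (umbilical vein) in the 3C system; IL-8 level detected by ELISA at 24 h post-dose, with DMSO as baseline.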

[13] = read-out: Monokine induced gamma interferon (MIG), CXCL9 (gene 4283); assay: BSK_3C_MIG: BioMAP Diversity Plus: 3C Assay for Monokine induced gamma interferon (MIG) Biomarker Activity (AID 2283021); conditions: primary human endothelial cells (HUVEC); actives raise or lower the signal
Procedure, shortened: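 After 24 h of treatment, human umbilical vein endothelial cultures (3C system) had their MIG biomarker level determined by ELISA, with DMSO serving as negative control.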

[14] = BSK_3C_SRB: Viability Assessment in the BioMAP Diversity Plus: 3C Assay (AID 2283023); conditions: primary human endothelial cells (HUVEC);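 further: fitted both ways against DMSO so a hit may be signal rise or drop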
Procedure, shortened: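 Human umbilical vein endothelial cells in the 3C system, treated 24 h. Total protein measured by 0.1% sulforhodamine B staining after 10% TCA fixation, read at 560 nm; bidirectional fit versus DMSO.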

[15] = read-out: Matrix Metallopeptidase 1 (MMP1), MMP1 (gene 4312); assay: BSK_BE3C_MMP1: BioMAP Diversity Plus: BE3C Assay for Matrix Metallopeptidase 1 (MMP1) Biomarker Activity (AID 2283024); conditions: primary human bronchial epithelial cells; actives raise or lower the signal
Procedure, shortened: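 Dose cells, wait 24 h, run MMP1 ELISA; cells are human bronchial epithelial primaries. Both increases and decreases relative to DMSO counted.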

[16] = read-out: Pselectin, SELP (gene 6403); assay: BSK_4H_Pselectin: BioMAP Diversity Plus: 4H Assay for Pselectin Biomarker Activity (AID 2283026); conditions: primary human endothelial cells (HUVEC); actives raise or lower the signal
Procedure, shortened: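 Human vascular endothelium from umbilical vein; P-selectin measured by ELISA at 24 h post-dose, with cytotoxicity checked by sulforhodamine B total-protein staining in parallel cultures (0.1% SRB after 10% TCA fixation, read at 560 nm).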

[17] = BSK_4H_SRB: Viability Assessment in the BioMAP Diversity Plus: 4H Assay (AID 2283027); conditions: primary human endothelial cells (HUVEC);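 further: cells exposed to compound for 24 h before staining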
Procedure, shortened: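 Human umbilical vein endothelial cells, 24 h after chemical dosing; total protein measured by 0.1% sulforhodamine B staining after 10% TCA fixation, read at 560 nm. Bidirectional fitting against DMSO.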

[18] = BSK_BE3C_SRB: Viability Assessment in the BioMAP Diversity Plus: BE3C Assay (AID 2283028); conditions: primary human bronchial epithelial cells
Procedure, shortened: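 Human bronchial epithelial primary cells in confluent culture, 24 h after chemical dosing; total protein by 0.1% SRB staining after 10% TCA fixation, read at 560 nm. Bidirectional fitting versus DMSO baseline.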

[19] = read-out: Thrombomodulin, THBD (gene 7056); assay: BSK_3C_Thrombomodulin: BioMAP Diversity Plus: 3C Assay for Thrombomodulin Biomarker Activity (AID 2283029); conditions: primary human endothelial cells (HUVEC); actives raise or lower the signal
Procedure, shortened: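 Thrombomodulin ELISA, human primary HUVEC, 24 h post-dose; data fitted in both directions relative to DMSO.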

[20] = read-out: Vascular endothelial growth factor receptor 2 (Homo sapiens) (UniProt P35968); assay: BSK_4H_VEGFRII: BioMAP Diversity Plus: 4H Assay for Vascular endothelial growth factor receptor 2 (VEGFR2) Biomarker Activity (AID 2283031); conditions: primary human endothelial cells (HUVEC); actives raise or lower the signal;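 on AC50: cell-surface VEGFR2 protein level quantified by ELISA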
Procedure, shortened: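 Primary human umbilical vein endothelial cells (4H system), 24 h exposure; cell-surface VEGFR2 measured by ELISA. Bidirectional fitting versus DMSO; cytotoxicity checked in parallel by SRB total-protein staining.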

[21] = read-out: Human Leukocyte Antigen - DR isotype (HLADR), HLA-DRA (gene 3122); assay: BSK_BE3C_HLADR: BioMAP Diversity Plus: BE3C Assay for Human Leukocyte Antigen - DR isotype (HLADR) Biomarker Activity (AID 2283032); conditions: primary human bronchial epithelial cells; actives raise or lower the signal
Procedure, shortened: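 Signal came from an ELISA for HLA-DR in human bronchial epithelial primary cells harvested 24 h after treatment; gain- and loss-of-signal fitting used DMSO controls as reference.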

[22] = read-out: Interferon-gamma inducible Protein 10 (IP10), CXCL10 (gene 3627); assay: BSK_BE3C_IP10: BioMAP Diversity Plus: BE3C Assay for Interferon-gamma inducible Protein 10 (IP10) Biomarker Activity (AID 2283034); conditions: primary human bronchial epithelial cells; actives raise or lower the signal
Procedure, shortened: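 Using primary human bronchial epithelial cultures, the assay captures IP-10 by ELISA one day (24 h) after exposure. Parallel SRB staining of total protein flags overt cytotoxicity. Fits run bidirectionally relative to DMSO.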

[23] = read-out: Monokine induced gamma interferon (MIG), CXCL9 (gene 4283); assay: BSK_BE3C_MIG: BioMAP Diversity Plus: BE3C Assay for Monokine induced gamma interferon (MIG) Biomarker Activity (AID 2283035); conditions: primary human bronchial epithelial cells; actives raise or lower the signal
Procedure, shortened: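 Primary human bronchial epithelial cells treated for 24 h; MIG levels measured by ELISA, fitted bidirectionally versus DMSO. Parallel SRB total-protein staining assessed cytotoxicity.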

[24] = read-out: Plasminogen activator inhibitor-1 (PAI1), SERPINE1 (gene 5054); assay: BSK_BE3C_PAI1: BioMAP Diversity Plus: BE3C Assay for Plasminogen activator inhibitor-1 (PAI1) Biomarker Activity (AID 2283037); conditions: primary human bronchial epithelial cells; actives raise or lower the signal
Procedure, shortened: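 PAI-1 biomarker levels in treated human bronchial epithelial cells are determined by ELISA at 24 h. Both increases and decreases relative to DMSO are fitted.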

[25] = read-out: urokinase plasminogen activator (uPA), PLAU (gene 5328); assay: BSK_BE3C_uPA: BioMAP Diversity Plus: BE3C Assay for urokinase plasminogen activator (uPA) Biomarker Activity (AID 2283038); conditions: primary human bronchial epithelial cells; actives raise or lower the signal;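 further: uPA protein level quantified by ELISA in cell cultures; uPA read one day after compound addition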
Procedure, shortened: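 Primary human bronchial epithelial cells, uPA measured by ELISA 24 h after dosing. Bidirectional change relative to DMSO; cytotoxicity checked in parallel cultures by sulforhodamine B total-protein staining.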

[26] = read-out: Urokinase-type plasminogen activator receptor (uPAR), PLAUR (gene 5329); assay: BSK_BE3C_uPAR: BioMAP Diversity Plus: BE3C Assay for Urokinase-type plasminogen activator receptor (uPAR) Biomarker Activity (AID 2283039); conditions: primary human bronchial epithelial cells; actives raise or lower the signal;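 further: cells exposed to compound for one day before measurement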
Procedure, shortened: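 A uPAR ELISA serves as the readout, taken 24 h after treating primary human bronchial epithelial cells. Responses in either direction are fitted against DMSO, which defines baseline activity.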

[27] = read-out: Interleukin-6 (IL6), IL6 (gene 3569); assay: BSK_CASM3C_IL6: BioMAP Diversity Plus: CASM3C Assay for Interleukin-6 (IL6) Biomarker Activity for (AID 2283040); conditions: primary human coronary artery smooth muscle cells; actives raise or lower the signal

Measured: AC50

Chain of E-selectin (Homo sapiens) (P16581 whole entry, looked up): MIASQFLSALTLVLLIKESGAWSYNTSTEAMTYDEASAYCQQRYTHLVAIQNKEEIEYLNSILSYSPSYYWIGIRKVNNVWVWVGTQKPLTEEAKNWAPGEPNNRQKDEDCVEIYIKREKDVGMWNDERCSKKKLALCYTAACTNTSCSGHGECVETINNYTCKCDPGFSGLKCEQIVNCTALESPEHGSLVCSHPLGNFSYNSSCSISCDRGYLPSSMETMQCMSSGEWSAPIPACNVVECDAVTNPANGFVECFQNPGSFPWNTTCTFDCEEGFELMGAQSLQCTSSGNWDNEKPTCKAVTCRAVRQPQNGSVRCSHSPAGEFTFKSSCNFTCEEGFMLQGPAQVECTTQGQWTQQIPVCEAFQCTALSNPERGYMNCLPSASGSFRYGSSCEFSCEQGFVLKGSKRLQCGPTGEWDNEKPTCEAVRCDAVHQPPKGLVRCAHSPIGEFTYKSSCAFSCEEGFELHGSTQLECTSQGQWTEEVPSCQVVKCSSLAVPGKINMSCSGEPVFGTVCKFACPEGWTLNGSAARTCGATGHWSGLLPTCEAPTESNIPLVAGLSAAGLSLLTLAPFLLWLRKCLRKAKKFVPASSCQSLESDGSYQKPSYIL

CCCC[N+](CCCC)(CCCC)CCCC
active: [15] 3.97 µM | [20] 2.14 µM
inactive: [1] | [2] | [3] | [4] | [5] | [6] | [7] | [8] | [9] | [10] | [11] | [12] | [13] | [14] | [15] | [16] | [17] | [18] | [19] | [20] | [21] | [22] | [23] | [24] | [25] | [26] | [27]
